# This is part of a sample that, as a whole, favours compounds with a hit. Of some 79,000 tested, about 15% had one in any assay. Unmarked numbers belong to inactive results. The source made the active and inactive calls. Cut-off read from the data, not from the text of the source: active = growth inhibition above about 70%; inactive = the rest.
# Experiments:
# [1] = NCI Yeast Anticancer Drug Screen. Data for the rad52 strain (AID 147);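 note: 0% = growth of vehicle-treated control cultures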; settings: S. cerevisiae rad52 mutant growth inhibition, active compounds read high
# Outline: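 Here a repair-compromised yeast strain receives each compound; its growth is then quantified and normalised to vehicle-only controls.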
# [2] = NCI Yeast Anticancer Drug Screen. Data for the wt1 strain (AID 149);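 note: 0% = growth of vehicle-treated wt1 cultures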; settings: S. cerevisiae wt1 strain (SPY 50644) growth inhibition, active compounds read high
# Outline: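 Each compound is tested on wt1 yeast and the loss of growth versus vehicle gives the inhibition value.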
# [3] = NCI Yeast Anticancer Drug Screen. Data for the rad50EPP+ strain (AID 151);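 note: 0% = growth of vehicle-treated control cultures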; settings: S. cerevisiae rad50 mutant strain, active compounds read high
# Outline: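 Read-out is yeast growth inhibition relative to vehicle; cells used were the rad50EPP+ strain.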
# [4] = NCI Yeast Anticancer Drug Screen. Data for the mgt1 strain (AID 153); settings: S. cerevisiae mgt1 mutant growth inhibition, active compounds read high
# Outline: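 Measured: inhibition of mgt1 yeast growth by compound, normalized to vehicle-treated cultures.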
# [5] = NCI Yeast Anticancer Drug Screen. Data for the rad50 strain (AID 155);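 note: 0% = growth of vehicle-only cultures of the same strain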; settings: S. cerevisiae rad50 strain growth inhibition, active compounds read high
# Outline: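 Vehicle-treated cultures provide the reference for the growth inhibition reported for compound-exposed, repair-deficient yeast.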
# [6] = NCI Yeast Anticancer Drug Screen. Data for the mec2-1 strain (AID 157); settings: S. cerevisiae mec2-1 strain, active compounds read high
# Outline: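 Using mec2-1 yeast: add compound, measure growth, express inhibition versus vehicle-treated cultures.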
# [7] = NCI Yeast Anticancer Drug Screen. Data for the rad14 strain (AID 159);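 note: 0% = growth of vehicle-treated control cultures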; settings: S. cerevisiae rad14 strain growth inhibition, active compounds read high
# Outline: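 Inhibition of growth is reported for a repair-deficient yeast mutant following compound treatment, calculated relative to cultures that received vehicle.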
# [8] = NCI Yeast Anticancer Drug Screen. Data for the sgs1 mgt1 strain (AID 161);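 note: 0% = growth of cultures given vehicle only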; settings: S. cerevisiae sgs1 mgt1 strain, active compounds read high
# Outline: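 Growth of a repair-deficient yeast mutant was monitored after compound treatment and expressed as inhibition relative to vehicle-treated cultures.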
# [9] = NCI Yeast Anticancer Drug Screen. Data for the CLN2oe strain (AID 163);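 note: 0% = growth of vehicle-only control cultures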; settings: S. cerevisiae CLN2oe strain, active compounds read high
# Outline: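 Whole-cell yeast growth assay. A strain engineered for altered cell-cycle control received compound, and inhibition relative to vehicle-treated cultures was recorded.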
# [10] = NCI Yeast Anticancer Drug Screen. Data for the cln2 rad14 strain (AID 165);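 note: 0% = growth equal to vehicle treated cultures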; settings: S. cerevisiae cln2 rad14 strain, active compounds read high
# Outline: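 Yeast strain cln2 rad14, bearing defects in cell cycle control and DNA repair, serves as the test system; values reflect growth inhibition compared with vehicle.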
# [11] = NCI Yeast Anticancer Drug Screen. Data for the bub3 strain (AID 167); settings: S. cerevisiae bub3 mutant strain, active compounds read high
# Outline: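 Mutant yeast screening strain plus compound; vehicle-treated cultures serve as the 0% inhibition reference.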
# [12] = NCI Yeast Anticancer Drug Screen. Data for the wt2 strain (AID 169); settings: S. cerevisiae wt2 strain growth inhibition, active compounds read high
# Outline: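 Treated yeast vs. vehicle-treated yeast: growth inhibition determined.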
# [13] = NCI Yeast Anticancer Drug Screen. Data for the mlh1 strain (AID 171);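 note: 0% = growth of vehicle-treated control cultures of the same strain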; settings: S. cerevisiae mlh1 strain growth inhibition, active compounds read high
# Outline: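 A yeast strain with a defined genetic lesion serves as the test organism. Cultures receive compound or vehicle, and growth is measured.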
# [14] = NCI Yeast Anticancer Drug Screen. Data for the sgs1 strain (AID 173);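 note: 0% = growth of vehicle-only control cultures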; settings: S. cerevisiae sgs1 mutant, active compounds read high
# Outline: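 A genetically defined yeast mutant is incubated with the test compound, and its growth is compared to that of the same strain given vehicle.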
# [15] = NCI Yeast Anticancer Drug Screen. Data for the mlh1 rad18 strain (AID 175); settings: S. cerevisiae mlh1 rad18 strain growth inhibition, active compounds read high
# Outline: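 Steps: expose repair-defective yeast to compound; measure growth; express inhibition against vehicle-treated controls.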
# [16] = NCI Yeast Anticancer Drug Screen. Data for the rad18 strain (AID 177); settings: S. cerevisiae rad18 mutant growth inhibition, active compounds read high
# Outline: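 Measured value is growth inhibition of a yeast strain bearing a DNA repair alteration, referenced to vehicle-treated cells.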
# [17] = at 5.0 µM (retest, dose inferred, filed as 0.5)
# [18] = at 50.0 µM (retest, dose inferred, filed as 5.0)
smiles,measurement,setting,value
Cc1ccc(CSC(N)=Nc2ccccc2)cc1C,growth inhibition,[1]; at 1.2 µM,20%
same,growth inhibition,[1]; at 3.7 µM,21%
same,growth inhibition,[1]; at 11.0 µM,21%
same,growth inhibition,[1]; at 33.0 µM,24%
same,growth inhibition,[1]; at 100.0 µM,30%
same,growth inhibition,[2]; at 1.2 µM,3%
same,growth inhibition,[2]; at 3.7 µM,13%
same,growth inhibition,[2]; at 11.0 µM,0%
same,growth inhibition,[2]; at 33.0 µM,4%
same,growth inhibition,[2]; at 100.0 µM,21%
same,growth inhibition,[3]; at 1.2 µM,4%
same,growth inhibition,[3]; at 3.7 µM,12%
same,growth inhibition,[3]; at 11.0 µM,11%
same,growth inhibition,[3]; at 33.0 µM,4%
same,growth inhibition,[3]; at 100.0 µM,15%
same,growth inhibition,[4]; at 1.2 µM,6%
same,growth inhibition,[4]; at 3.7 µM,-1%
same,growth inhibition,[4]; at 11.0 µM,-8%
same,growth inhibition,[4]; at 33.0 µM,14%
same,growth inhibition,[4]; at 100.0 µM,81% (active)
same,growth inhibition,[5]; at 1.2 µM,9%
same,growth inhibition,[5]; at 3.7 µM,5%
same,growth inhibition,[5]; [17],5%
same,growth inhibition,[5]; at 11.0 µM,14%
same,growth inhibition,[5]; at 33.0 µM,22%
same,growth inhibition,[5]; [18],40%
same,growth inhibition,[5]; at 50.0 µM,61.5%
same,growth inhibition,[5]; at 100.0 µM,30%
same,growth inhibition,[6]; at 1.2 µM,-3%
same,growth inhibition,[6]; at 3.7 µM,10%
same,growth inhibition,[6]; [17],-11%
same,growth inhibition,[6]; at 11.0 µM,-11%
same,growth inhibition,[6]; at 33.0 µM,1%
same,growth inhibition,[6]; [18],-22%
same,growth inhibition,[6]; at 50.0 µM,24.2%
same,growth inhibition,[6]; at 100.0 µM,40%
same,growth inhibition,[7]; at 1.2 µM,-22%
same,growth inhibition,[7]; at 3.7 µM,-14%
same,growth inhibition,[7]; at 11.0 µM,-17%
same,growth inhibition,[7]; at 33.0 µM,10%
same,growth inhibition,[7]; at 100.0 µM,64%
same,growth inhibition,[8]; [17],-10%
same,growth inhibition,[8]; [18],38%
same,growth inhibition,[8]; at 50.0 µM,53.2%
same,growth inhibition,[9]; at 1.2 µM,6%
same,growth inhibition,[9]; at 3.7 µM,10%
same,growth inhibition,[9]; at 11.0 µM,-1%
same,growth inhibition,[9]; at 33.0 µM,7%
same,growth inhibition,[9]; at 100.0 µM,46%
same,growth inhibition,[10]; [17],-16%
same,growth inhibition,[10]; [18],14%
same,growth inhibition,[10]; at 50.0 µM,-4.5%
same,growth inhibition,[11]; at 1.2 µM,4%
same,growth inhibition,[11]; at 3.7 µM,5%
same,growth inhibition,[11]; [17],11%
same,growth inhibition,[11]; at 11.0 µM,-4%
same,growth inhibition,[11]; at 33.0 µM,14%
same,growth inhibition,[11]; [18],22%
same,growth inhibition,[11]; at 50.0 µM,80% (active)
same,growth inhibition,[11]; at 100.0 µM,34%
same,growth inhibition,[12]; at 1.2 µM,2%
same,growth inhibition,[12]; at 3.7 µM,-3%
same,growth inhibition,[12]; at 11.0 µM,-13%
same,growth inhibition,[12]; at 33.0 µM,-5%
same,growth inhibition,[12]; at 100.0 µM,66%
same,growth inhibition,[13]; at 1.2 µM,-7%
same,growth inhibition,[13]; at 3.7 µM,-12%
same,growth inhibition,[13]; at 11.0 µM,-6%
same,growth inhibition,[13]; at 33.0 µM,4%
same,growth inhibition,[13]; at 100.0 µM,66%
same,growth inhibition,[14]; at 1.2 µM,6%
same,growth inhibition,[14]; at 3.7 µM,0%
same,growth inhibition,[14]; at 11.0 µM,7%
same,growth inhibition,[14]; at 33.0 µM,19%
same,growth inhibition,[14]; at 100.0 µM,73% (active)
same,growth inhibition,[15]; [17],-5%
same,growth inhibition,[15]; [18],41%
same,growth inhibition,[15]; at 50.0 µM,42%
same,growth inhibition,[16]; at 1.2 µM,6%
same,growth inhibition,[16]; at 3.7 µM,-7%
same,growth inhibition,[16]; at 11.0 µM,2%
same,growth inhibition,[16]; at 33.0 µM,0%
same,growth inhibition,[16]; at 100.0 µM,31%

# From PubChem BioAssay (NCI)
